Data reported in PubChem BioAssay (NCATS).
Several values for one entry are separate records, joined by “and”; a condition that tells them apart may be missing. Identical values can stand only once. Records with an inconclusive call do not appear. Activity calls are given as the source filed them. Unless noted, calls come from the whole dose curve; as a rule, active = well fitted curve in the direction sought with a large enough effect; inconclusive = small, poorly fitted or top-dose-only effect, or another doubt; inactive = no such curve, though single readings can be large; an effect the other way counts as inactive or inconclusive.

Columns and labels:
[1] = Cell Viability - NIH 3T3 (AID 541); conditions: NIH 3T3 cell viability, qHTS; activity change, negative = cytotoxicity: at 92.2 µM (top of the series);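 note: cells exposed to compound for 40 hours; nearly all actives have a fitted effect of over 25% in size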; note: potency is the fitted concentration of half-maximal effect;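 for activity change, negative = cytotoxicity: plate controls were DMSO alone for no effect and tamoxifen positive control for full effect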
In short: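 Intracellular ATP (CellTiter-Glo luminescence, 20 min at room temperature) measured after 40 hr compound exposure at 37 °C of 1000 NIH 3T3 mouse fibroblasts/well in complete medium; AC50 derived by Hill-equation modelling of qHTS concentration-response curves.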

[2] = Cellular Toxicity (caspase-3) HepG2 (AID 654);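 note: cells exposed to compound for 16 hours before reading; 0% = DMSO alone and 100% = caspase signal from 100 µM tamoxifen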
In short: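 Caspase 3/7 activation is measured as a luminescence increase (aminoluciferin substrate) after 16 h compound exposure of human hepatocarcinoma HepG2 cells. AC50 values are Hill fits, scaled between DMSO baseline and 100 uM tamoxifen stimulation.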

[3] = Cellular Toxicity (caspase-3) BJ (AID 658); conditions: Potency: caspase-3 activation;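 note: cells exposed to compound for 16 hours; 0% = DMSO basal and 100% = 10 µM staurosporine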
In short: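 Caspase-Glo 3/7 luminescence, read 1 hr after reagent at room temperature, in normal BJ fibroblasts exposed 16 hours at 37 °C. AC50 values from Hill-equation concentration-response, scaled between DMSO basal and 10 uM staurosporine as 100%.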

[4] = Cellular Toxicity (caspase-3) H-4-II-E (AID 663); conditions: Potency: caspase-3 activation;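 note: cells exposed to compound for 16 hr before readout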
In short: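 Caspase 3/7 activation measured by luminescent aminoluciferin substrate cleavage after 16 hr compound treatment of H-4-II-E cells in complete medium. Increase normalized between DMSO (basal) and 100 uM tamoxifen (100%); Hill-equation AC50 from concentration-response.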

[5] = Cellular Toxicity (caspase-3) Hek293 (AID 664); conditions: HEK293 caspase-3 activation, DMSO = 0%, 100 µM tamoxifen = 100%; at 92.2 µM (top of the series);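 note: cells exposed to compound for 16 h at 37 °C before readout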
In short: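 Concentration-response qHTS: caspase 3/7 activation measured by luminescent aminoluciferin substrate cleavage after 16 h compound exposure of Hek 293 cells. AC50 from Hill equation, with DMSO as basal and 100 uM tamoxifen as 100%.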

[6] = MultiTox-Fluor Cytotoxicity Assay - LYMP1-003 - Live Cells (AID 962);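 note: cells exposed to compound for 16 hours at 37 °C; 0% = DMSO only and full loss = 92 µM tetraoctylammonium bromide; cytotoxic hits lower the live-cell protease signal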
In short: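 Live-cell protease activity (GF-AFC substrate, 405/510 nm, 60 min at room temperature) after 16 h, 37 C compound exposure of human lymphoblastoid LYMP1-003 cells; concentration-response fitted to the Hill equation for AC50.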

[7] = Cell Viability - LYMP2-015 (AID 971);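 note: 0% = DMSO only and full effect = 92 µM tetraoctylammonium bromide; nearly all actives have a fitted effect of over 55% in size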
In short: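 Cytotoxicity readout: decrease in intracellular ATP (CellTiter-Glo luminescence) in 2500 LYMP2-015 lymphoblastoid cells/well after 24 h compound exposure at 37 C. Concentration-response data fitted with the standard Hill equation to give AC50.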

[8] = molecular target: Estrogen receptor (Homo sapiens) (UniProt P03372); assay: qHTS assay for small molecule antagonists of estrogen receptor alpha signaling (AID 588513; active = well fitted curve in the direction sought with a large enough effect in the signal ratio, with a control signal flat, not every such curve was filed as active; the % refers to the signal ratio; note: % is set by controls: 0 for no effect and ±100 for the full control effect)
Estrogen receptor (Homo sapiens), sequence (P03372 whole entry, looked up): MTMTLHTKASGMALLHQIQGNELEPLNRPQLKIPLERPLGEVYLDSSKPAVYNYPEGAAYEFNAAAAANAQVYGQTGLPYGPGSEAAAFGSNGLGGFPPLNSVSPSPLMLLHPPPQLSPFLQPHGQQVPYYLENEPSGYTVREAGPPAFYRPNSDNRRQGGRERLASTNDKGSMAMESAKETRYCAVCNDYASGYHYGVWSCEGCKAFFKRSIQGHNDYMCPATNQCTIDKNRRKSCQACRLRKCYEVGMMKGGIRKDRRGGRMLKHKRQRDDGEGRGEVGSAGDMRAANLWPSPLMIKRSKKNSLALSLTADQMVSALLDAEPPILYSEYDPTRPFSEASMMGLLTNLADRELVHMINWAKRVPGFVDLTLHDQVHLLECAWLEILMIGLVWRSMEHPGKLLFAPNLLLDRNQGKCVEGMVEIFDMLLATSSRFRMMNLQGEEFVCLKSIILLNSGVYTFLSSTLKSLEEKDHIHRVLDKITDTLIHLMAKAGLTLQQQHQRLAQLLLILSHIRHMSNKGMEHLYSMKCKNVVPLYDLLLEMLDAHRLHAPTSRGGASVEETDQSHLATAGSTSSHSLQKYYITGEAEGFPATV
In short: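 ER-alpha-UAS-bla GripTite HEK 293 cells in 2% charcoal/dextran-treated FBS medium; compounds titrated (1:2, duplicate), then stimulated with 0.5 nM 17-beta-estradiol for 18 h at 37C. CCF4 beta-lactamase fluorescence; Hill-fit IC50 and efficacy.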

[9] = molecular target: Peroxisome proliferator-activated receptor gamma (Homo sapiens) (UniProt P37231); assay: qHTS assay for small molecule agonists of peroxisome proliferator-activated receptor gamma signaling (AID 588536; active = well fitted curve in the direction sought with a large enough effect in the signal ratio, with a control signal flat, not every such curve was filed as active; the % refers to the signal ratio;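 note: 0% = DMSO basal wells and 100% = rosiglitazone at 2 µM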)
Peroxisome proliferator-activated receptor gamma (Homo sapiens), sequence (P37231 whole entry, looked up): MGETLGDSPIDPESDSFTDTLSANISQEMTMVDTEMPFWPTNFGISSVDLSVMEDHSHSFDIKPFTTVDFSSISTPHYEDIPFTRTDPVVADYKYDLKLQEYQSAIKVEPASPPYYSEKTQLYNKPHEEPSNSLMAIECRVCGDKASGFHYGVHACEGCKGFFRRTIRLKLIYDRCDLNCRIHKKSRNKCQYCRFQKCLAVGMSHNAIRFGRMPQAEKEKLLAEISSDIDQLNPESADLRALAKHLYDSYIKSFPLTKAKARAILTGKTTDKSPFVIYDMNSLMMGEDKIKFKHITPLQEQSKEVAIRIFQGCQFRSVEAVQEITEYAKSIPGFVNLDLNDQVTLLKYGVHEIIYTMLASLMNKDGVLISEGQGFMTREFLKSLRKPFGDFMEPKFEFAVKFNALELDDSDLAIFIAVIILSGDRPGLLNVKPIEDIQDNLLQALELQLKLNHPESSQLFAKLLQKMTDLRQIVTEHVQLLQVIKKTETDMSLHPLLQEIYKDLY
In short: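 Beta-lactamase reporter read-out: CCF4 fluorescence (ex 405, em 460/530 nm) after 2 h at RT. HEK293 GeneBLAzer cells were treated for 16 h at 37 C. Hill fits gave EC50 and efficacy versus 2 uM rosiglitazone (100%) and DMSO (0%).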

[10] = qHTS assay for small molecule activators of the nuclear factor-kappa B (NF-kB) signaling pathway (AID 651749; active = well fitted activation curve with a large enough effect in the signal ratio; the % refers to the signal ratio; note: % of control where 0% means no effect); conditions: NF-kB-bla ME-180 cells, beta-lactamase FRET ratio, 16 h; stronger effect = higher value
In short: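 Activation measured after 16 hr compound treatment at 37C, 5% CO2, of 2,000 ME-180 cells/well stably expressing an NF-kB response element–driven beta-lactamase reporter, via FRET-disruption fluorescence.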

[11] = qHTS assay for small molecule antagonists of the retinoid-related orphan receptor gamma (ROR-gamma) signaling pathway - cell viability counter screen (AID 720652; active = well fitted curve in the direction sought with a large enough effect in the repeat runs; an effect the other way counts as inactive or inconclusive;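 note: CHO reporter cells with doxycycline-induced ROR-gamma expression; compound exposure lasted 16 hr before ATP read; % is set by controls: 0 for no effect and ±100 for the full control effect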)
In short: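 Cytotoxicity counter screen: intracellular ATP (CellTiter-Glo luminescence) measured in the doxycycline-induced CHO RORE-luciferase reporter line after 16 hr compound exposure at 37 C, 5% CO2.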

[12] = qHTS assay for cell viability of HEK293 cells (AID 743288); conditions: ATP luminescence (CellTiter-Glo), 18 h; max response: stronger effect = lower value; note: % is set by controls: 0 for no effect and ±100 for the full control effect; nearly all actives have a fitted effect of over 50% in size
In short: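 Steps: plate 2,000 parental HEK293 cells per well; incubate ≥5 h, 37 C; add compounds in DMSO; incubate 18 h, 37 C; add CellTiter-Glo; wait 30 min at room temperature; read luminescence.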

[13] = molecular target: Cytochrome P450 3A4 (Homo sapiens) (UniProt P08684); assay: qHTS Assay for Inhibitors and Substrates of Cytochrome P450 3A4 (AID 884); note: % is set by controls: 0 for no effect and ±100 for the full control effect; nearly all actives have a fitted effect of over 50% in size
Cytochrome P450 3A4 (Homo sapiens), sequence (P08684 whole entry, looked up): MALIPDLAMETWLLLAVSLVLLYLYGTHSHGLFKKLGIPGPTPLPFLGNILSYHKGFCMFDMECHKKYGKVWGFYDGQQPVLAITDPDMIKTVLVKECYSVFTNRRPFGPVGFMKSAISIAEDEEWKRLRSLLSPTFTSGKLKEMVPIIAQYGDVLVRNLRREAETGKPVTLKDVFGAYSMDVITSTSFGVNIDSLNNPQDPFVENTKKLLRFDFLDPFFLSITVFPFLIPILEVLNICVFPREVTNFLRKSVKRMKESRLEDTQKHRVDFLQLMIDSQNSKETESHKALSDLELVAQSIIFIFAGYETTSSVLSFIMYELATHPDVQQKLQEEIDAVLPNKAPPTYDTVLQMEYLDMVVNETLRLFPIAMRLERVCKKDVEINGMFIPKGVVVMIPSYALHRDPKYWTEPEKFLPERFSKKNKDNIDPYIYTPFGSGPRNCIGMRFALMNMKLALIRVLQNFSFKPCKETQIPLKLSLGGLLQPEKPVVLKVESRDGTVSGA
In short: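 Luminescent readout of luciferin produced by CYP3A4 (20 nM) dealkylation of Luciferin-PPXE, 25 uM (its KM). NADPH-driven reaction ran 60 min at RT after 10 min compound preincubation; data scaled to 57 uM ketoconazole as 100% inhibition.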

[14] = qHTS assay for small molecule agonists of the antioxidant response element (ARE) signaling pathway (AID 651741; active = well fitted activation curve with a large enough effect in the signal ratio; the % refers to the signal ratio; note: potency is the fitted concentration of half-maximal effect; for activation: % of control where 0% means no effect)
In short: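 Beta-lactamase reporter under ARE control in HepG2 cells, 2,000 per well, was induced by 16 h compound treatment at 37 C. Read-out was fluorescence from LiveBLAzer B/G FRET substrate after 2 h at room temperature.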

[15] = molecular target: Nuclear receptor ROR-gamma (Homo sapiens) (UniProt P51449); assay: qHTS assay for small molecule antagonists of the retinoid-related orphan receptor gamma (ROR-gamma) signaling pathway (AID 651802); note: nearly all actives have a fitted effect of over 60% in size; note: potency is the fitted concentration of half-maximal effect
Nuclear receptor ROR-gamma (Homo sapiens), sequence (P51449 whole entry, looked up): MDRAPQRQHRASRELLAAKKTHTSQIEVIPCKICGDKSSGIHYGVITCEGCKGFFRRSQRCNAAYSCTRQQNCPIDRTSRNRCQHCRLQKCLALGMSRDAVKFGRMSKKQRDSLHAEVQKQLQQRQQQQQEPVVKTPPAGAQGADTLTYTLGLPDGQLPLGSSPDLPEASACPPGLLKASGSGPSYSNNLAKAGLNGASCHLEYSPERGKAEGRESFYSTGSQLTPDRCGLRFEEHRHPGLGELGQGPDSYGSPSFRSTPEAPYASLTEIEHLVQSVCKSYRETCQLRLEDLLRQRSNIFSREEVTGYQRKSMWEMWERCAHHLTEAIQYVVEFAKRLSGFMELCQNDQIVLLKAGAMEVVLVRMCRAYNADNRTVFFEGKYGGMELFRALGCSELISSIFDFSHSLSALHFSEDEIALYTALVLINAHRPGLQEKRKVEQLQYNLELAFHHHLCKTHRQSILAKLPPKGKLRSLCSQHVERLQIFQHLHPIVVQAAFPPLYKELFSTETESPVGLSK
In short: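 Luminescence (One-Glo, 30 min RT) measured 16 h after compound addition and doxycycline induction at 37C. Reporter: RORE-luciferase under TET-inducible ROR-gamma in CHO cells.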

[16] = qHTS assay for small molecule agonists of the antioxidant response element (ARE) signaling pathway measured by Nrf2-dependant transcriptional activity - cell viability counter screen (AID 720653; active = well fitted curve in the direction sought with a large enough effect in the repeat runs; an effect the other way counts as inactive or inconclusive; note: % is set by controls: 0 for no effect and ±100 for the full control effect); conditions: ARE-bla HepG2 viability, CellTiter-Glo ATP luminescence, 16 h; max response: stronger effect = lower value
In short: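 Cytotoxicity counter screen: intracellular ATP quantified by CellTiter-Glo luminescence in the same ARE-bla HepG2 plates, after 16 h compound exposure and a 2 h beta-lactamase substrate step.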

[17] = qHTS assay for small molecule activators of the human pregnane X receptor (PXR) signaling pathway (AID 720659; call rule not given here; note: 0% is about no effect)
[18] = qHTS assay for small molecule antagonists of peroxisome proliferator-activated receptor delta signaling (AID 588535; active = well fitted inhibition curve with a large enough effect in the signal ratio, with a control signal flat, not every such curve was filed as active; the % refers to the signal ratio;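 for max response: cells co-treated with a PPAR-delta agonist as stimulator during compound exposure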); conditions: HEK293T PPARd-UAS-bla, beta-lactamase FRET ratio, 18 h; 460 nm channel
In short: (§1)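 Titrations were run on PPAR-delta-UAS-bla HEK293T cells in charcoal/dextran-stripped serum, incubated 18 h at 37 C. CCF4 fluorescence (460/530 nm) after 2 h RT; Hill equation yields IC50 and maximal response.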

[19] = molecular target: Peroxisome proliferator-activated receptor delta (Homo sapiens) (UniProt Q03181); assay: as above
Peroxisome proliferator-activated receptor delta (Homo sapiens), sequence (Q03181 whole entry, looked up): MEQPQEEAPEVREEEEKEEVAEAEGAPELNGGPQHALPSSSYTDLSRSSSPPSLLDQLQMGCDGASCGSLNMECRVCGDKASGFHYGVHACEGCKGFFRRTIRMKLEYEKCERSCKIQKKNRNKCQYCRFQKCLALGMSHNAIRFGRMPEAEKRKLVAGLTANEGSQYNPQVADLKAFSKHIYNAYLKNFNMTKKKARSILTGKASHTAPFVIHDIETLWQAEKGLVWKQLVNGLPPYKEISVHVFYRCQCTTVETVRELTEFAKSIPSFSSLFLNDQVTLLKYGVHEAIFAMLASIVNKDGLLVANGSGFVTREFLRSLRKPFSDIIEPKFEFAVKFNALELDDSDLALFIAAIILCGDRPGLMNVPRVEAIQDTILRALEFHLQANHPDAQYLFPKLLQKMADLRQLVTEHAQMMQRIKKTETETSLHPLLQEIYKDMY
In short: as §1

[20] = Cell Viability - MRC5 (AID 434; calls by dose curve;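 note: potency is the fitted concentration of half-maximal effect; cells exposed to compound for 40 hours at 37 °C; potency reflects cytotoxicity seen as loss of intracellular ATP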); conditions: MRC5 lung fibroblast viability, qHTS
In short: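 AC50 values come from Hill-equation fits of intracellular ATP loss, measured by CellTiter-Glo luminescence. Normal lung fibroblasts (MRC5) had 40 hr compound treatment at 37 C, normalized between DMSO and 100 uM tamoxifen.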

CCOc1ccc2nc(N)sc2c1
inactive: activity change, negative = cytotoxicity [1] -15.3% | Potency [2] | Potency [3] | Potency [4] | caspase-3 activation [5] 2.81% | Potency [6] | Potency [7] | outcome [8] | outcome [9] | activation [10] -0.893% | Potency [11] | max response [12] -4.83%

Brc1ccc(-c2ccccc2)cc1
inactive: activity change, negative = cytotoxicity [1] -9.21% | Potency [2] | Potency [3] | Potency [4] | caspase-3 activation [5] -0.717% | Potency [13] | Potency [6] | Potency [7] | Potency [14] | activation [10] 2.79% | Potency [15] | Potency [11] | max response [16] -10.1% | outcome [17]

O=CC(=O)c1ccccc1
7.18%: max response [18]
inactive: Potency [2] | Potency [3] | caspase-3 activation [5] 3.78% | Potency [13] | Potency [6] | outcome [8] | outcome [19] | outcome [9] | activation [10] -1.11% | Potency [11] | outcome [17]

O=C(OCC1CO1)C1CCCCC1C(=O)OCC1CO1 (stereo not given)
active: Potency [14] 42.2 µM
inactive: Potency [20] > 92 µM | activity change, negative = cytotoxicity [1] -15% | Potency [2] | Potency [3] | Potency [4] | caspase-3 activation [5] 4.8% | Potency [6] | Potency [15] | Potency [11] | max response [16] 4.68% | max response [12] -26.2% | outcome [17]

Nc1ccc(-c2ccc(N)c(O)c2)cc1O
active: activity change, negative = cytotoxicity [1] -88.2%
inactive: Potency [20] > 92 µM | Potency [2] | Potency [6] | outcome [8] | Potency [15] | Potency [11] | max response [12] -18.5% | outcome [17]

c1ccc2ncccc2c1
41.8%: max response [18]
inactive: Potency [20] > 92 µM | activity change, negative = cytotoxicity [1] -0.00606% | Potency [2] | Potency [3] | caspase-3 activation [5] -0.104% | Potency [6] | Potency [7] | outcome [8] | outcome [19] | outcome [9] | Potency [14] | Potency [15] | Potency [11] | max response [16] 0.928% | max response [12] -7.69% | outcome [17]

c1cc2c3c(c1)ccc1cccc(c13)C2
inactive: Potency [20] > 92 µM | activity change, negative = cytotoxicity [1] -13.2% | Potency [2] | Potency [4] | caspase-3 activation [5] -1.87% | Potency [7] | outcome [19] | activation [10] -2.58% | Potency [15] | Potency [11] | outcome [17]
4.88%: max response [18]

CCNC(=S)NCC
inactive: Potency [20] > 92 µM | Potency [4] | caspase-3 activation [5] -2.38% | Potency [6] | Potency [7] | outcome [8] | outcome [19] | outcome [9] | Potency [14] | activation [10] 0.201% | Potency [15] | Potency [11] | max response [16] -3.61% | max response [12] -6.53% | outcome [17]
61.6%: max response [18]

C=C(C#N)C(=O)OCC
active: activity change, negative = cytotoxicity [1] -117%
inactive: Potency [20] > 92 µM | Potency [2] | Potency [3] | Potency [4] | caspase-3 activation [5] -3.19% | Potency [13] | Potency [6] | Potency [7] | outcome [19] | outcome [9] | Potency [14] | activation [10] -1.44% | Potency [15] | Potency [11] | max response [16] -14.3% | max response [12] -12.8% | outcome [17]
-32.1%: max response [18]

CCCCC(CC)COC(=O)COc1ccc(Cl)cc1Cl (stereo not given)
inactive: activity change, negative = cytotoxicity [1] 0.559% | Potency [2] | Potency [3] | Potency [4] | caspase-3 activation [5] 1.58% | Potency [13] | Potency [6] | Potency [7] | outcome [8] | outcome [9] | Potency [11] | max response [12] -3.29% and 2.38% | outcome [17]

Cc1ccc2ccc3cccc4ccc1c2c34
active: Potency [14] 59.6 µM
18.4%: max response [18]
inactive: Potency [20] > 92 µM | activity change, negative = cytotoxicity [1] -8.7% | Potency [2] | Potency [4] | caspase-3 activation [5] 0.114% | Potency [7] | outcome [8] | outcome [19] | outcome [9] | activation [10] -0.92% | max response [16] 2.48% | max response [12] -6.64% | outcome [17]

Cc1ccc(O)c(N)c1
-35.8%: max response [18]
active: activity change, negative = cytotoxicity [1] -124% | Potency [14] 16.8 µM
inactive: Potency [20] > 92 µM | Potency [2] | Potency [4] | caspase-3 activation [5] 1.75% | Potency [13] | outcome [19] | Potency [11] | max response [16] -26.2% | max response [12] -7.01%

O=[N+]([O-])c1cc(Cl)c(Cl)c(Cl)c1Cl
8.11%: max response [18]
inactive: Potency [20] > 92 µM | Potency [2] | Potency [3] | Potency [4] | caspase-3 activation [5] 2.6% | Potency [13] | Potency [6] | outcome [19] | activation [10] -0.62% | outcome [17]
active: Potency [1] 7.94 µM | Potency [14] 29.8 µM | Potency [15] 33.5 µM

NC(=O)Nc1nc2ccccc2[nH]1
inactive: Potency [2] | Potency [3] | Potency [4] | Potency [13] | Potency [6] | Potency [7] | outcome [8] | outcome [19] | outcome [9] | Potency [14] | activation [10] -0.124% | Potency [15] | Potency [11]
-10.2%: max response [18]

O=[N+]([O-])c1ccc(F)cc1F
inactive: Potency [20] > 92 µM | Potency [2] | Potency [3] | Potency [4] | caspase-3 activation [5] -0.155% | Potency [13] | Potency [6] | Potency [7] | outcome [8] | outcome [19] | outcome [9] | Potency [14] | activation [10] 0.374% | Potency [15] | Potency [11] | max response [16] 13.3% | outcome [17]
10.2%: max response [18]
